# Data from PubChem BioAssay (NCI).
# About 83,000 compounds went through this panel and 20% of them were active in at least one assay; those are over-represented in the sample as a whole.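 Percent growth is the endpoint: 0 to 100 indicates growth inhibition (40 means 60% inhibition), 0 means no net growth, and negative values indicate cell death.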 Unmarked numbers belong to inactive results. The source made the active and inactive calls. Rule for the calls: active = growth percent below 10; inactive = the rest.
# Columns and labels:
# Experiment in all cases: NCI-60 one-dose screen, 48 h (100 = growth as untreated, 0 = no growth, -100 = all killed)
# SK-MEL-2 melanoma = details: 10 µM unless noted
# EKVX NSCLC = details: 10 µM unless noted
# UO-31 renal = details: 10 µM unless noted
# TK-10 renal = details: 10 µM unless noted
# ACHN renal = details: 10 µM unless noted
# CAKI-1 renal = details: 10 µM unless noted
# A498 renal = details: 10 µM unless noted
# CCRF-CEM leukemia = details: 10 µM unless noted
# SR leukemia = details: 10 µM unless noted
# RPMI-8226 leukemia = details: 10 µM unless noted
# OVCAR-8 ovarian = details: 10 µM unless noted
# OVCAR-5 ovarian = details: 10 µM unless noted
# OVCAR-4 ovarian = details: 10 µM
# SK-OV-3 ovarian = details: 10 µM unless noted
# OVCAR-3 ovarian = details: 10 µM unless noted
# HS 578T breast = details: 10 µM unless noted
# NCI/ADR-RES ovarian = details: 10 µM unless noted
# MOLT-4 leukemia = details: 10 µM unless noted
# IGROV1 ovarian = details: 10 µM unless noted
# SN12C renal = details: 10 µM unless noted
Structure (SMILES),growth (SK-MEL-2 melanoma),growth (EKVX NSCLC),growth (UO-31 renal),growth (TK-10 renal),growth (ACHN renal),growth (CAKI-1 renal),growth (A498 renal),growth (CCRF-CEM leukemia),growth (SR leukemia),growth (RPMI-8226 leukemia),growth (OVCAR-8 ovarian),growth (OVCAR-5 ovarian),growth (OVCAR-4 ovarian) [%],growth (SK-OV-3 ovarian),growth (OVCAR-3 ovarian),growth (HS 578T breast),growth (NCI/ADR-RES ovarian),growth (MOLT-4 leukemia),growth (IGROV1 ovarian),growth (SN12C renal) [%]
CN(C)c1cc(NN=C(c2ccc(O)cc2)c2ccc(O)cc2)c([N+](=O)[O-])cc1[N+](=O)[O-],-12.1% (active),94.2%,1.38% (active),136%,50.1%,74.8%,135%,107%,92.2%,131%,8.9% (active),98.4%,97,96.5%,95.5%,102%,44.2%,–,–,–
CCOC(=O)c1cnc2ccc(Br)cc2c1Nc1cccc(S(N)(=O)=O)c1,109%,96.2%,81.2%,105%,96.2%,74.1%,66.5%,102%,94.6%,97%,92.8%,93.6%,–,105%,102%,98.5%,97.4%,85.1%,99.6%,–
Cc1ccc(S(=O)(=O)n2cc(C(=O)C(=O)N3CCCCC3)c3ccccc32)cc1,90.6%,74.8%,53.6%,103%,65.6%,58.9%,90.8%,74.9%,57.6%,45.9%,91.9%,76.3%,49.9,92%,77%,–,73.8%,86.9%,71.9%,–
CC(C)C1=NOC(=O)C1=Cc1cn(-c2ccccc2)nc1-c1ccccc1,99.2%,99.3%,70.2%,82.3%,84.5%,–,–,8.48% (active),-26.9% (active),-16.2% (active),59.8%,102%,–,112%,88.4%,64%,94.6%,7.72% (active),67.5%,79.2
COC(=O)[C@]12CCC(C)(C)C[C@H]1C1=CC[C@@H]3[C@@]4(C)C/C(=C/c5cccnc5)C(=O)C(C)(C)[C@@H]4CC[C@@]3(C)[C@]1(C)CC2,-70.3% [100 µM] (active),-44.8% [100 µM] (active),-81.6% [100 µM] (active),-35.9% [100 µM] (active),-61.1% [100 µM] (active),-15.4% [100 µM] (active),-69.8% [100 µM] (active),2.85% [100 µM] (active),47.7% [100 µM],-38.4% [100 µM] (active),0.407% [100 µM] (active),-19.5% [100 µM] (active),–,7.52% [100 µM] (active),-1.73% [100 µM] (active),-18.5% [100 µM] (active),-40.5% [100 µM] (active),-14% [100 µM] (active),-34.2% [100 µM] (active),–
O=C(N=c1n(-c2ccccc2)nc2n1CCN2C1=NCCN1C(=O)c1ccc(Cl)cc1)c1ccc(Cl)cc1,83.3%,77.1%,59.8%,74.6%,59.1%,75.2%,73.7%,51.4%,73.9%,73.2%,78.7%,88.8%,–,92.9%,53.6%,82.7%,73.3%,–,59%,–
COc1ccc2nc3cc(Cl)ccc3c(Nc3ccc(O)cc3)c2c1,110%,94.5%,62.1%,88%,66.6%,71.5%,57.2%,23.9%,-22.2% (active),68.6%,68.5%,104%,90.4,93.3%,83%,76.2%,71.2%,9.49% (active),71.3%,–
COc1cc(NN=C(c2ccc(O)cc2)c2ccc(O)cc2)c([N+](=O)[O-])cc1[N+](=O)[O-],-70.2% (active),108%,-66.4% (active),93.5%,42.4%,97%,125%,103%,50.6%,81.5%,-31.7% (active),24.1%,88.9,5.8% (active),60.9%,93.8%,8.39% (active),94.6%,–,–
